According to PubChem BioAssay (Tox21):
“And” between values parts separate entries of the source, which are not always exact repeats. Equal entries are not always repeated. Results filed as inconclusive are left out. Entries that show only a call come without a potency. More than one record can exist for a structure, and the calls need not agree. The source made the active and inactive calls. Unless noted, calls follow the shape of the dose curve; as a rule, active = well fitted curve in the direction sought with a large enough effect in the repeat runs; inconclusive = weak or mixed curves; inactive = no such curve, though single readings can be large; an effect the other way counts as inactive or inconclusive.

Tests used:
[1] = qHTS assay to identify small molecule antagonists of the glucocorticoid receptor (GR) signaling pathway - cell viability counter screen (AID 720693); also: nearly all actives have a fitted effect of over 55% in size
[2] = qHTS assay for identifying genotoxic compounds that show differential cytotoxicity against isogenic chicken DT40 cell lines with known DNA damage response pathways - wild type cell line (AID 743012); also: nearly all actives have a fitted effect of over 60% in size; also: potency is read from the fitted curve at half-maximal effect
Procedure, shortened: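 Cells (DT40 wild type, 300/well) are treated with DMSO-dissolved compounds after a ~0.5 h pre-incubation and kept 40 h at 37 C/5% CO2. Viability is then measured by CellTiter-Glo luminescence following 30 min at room temperature.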

[3] = qHTS assay for identifying genotoxic compounds that show differential cytotoxicity against isogenic chicken DT40 cell lines with known DNA damage response pathways - Rev3 mutant cell line (AID 743014); also: nearly all actives have a fitted effect of over 55% in size; also: potency is read from the fitted curve at half-maximal effect
[4] = qHTS assay for identifying genotoxic compounds that show differential cytotoxicity against isogenic chicken DT40 cell lines with known DNA damage response pathways - Rad54/Ku70 mutant cell line (AID 743015); also: nearly all actives have a fitted effect of over 60% in size; also: potency is read from the fitted curve at half-maximal effect
[5] = qHTS assay to identify small molecule antagonists of the androgen receptor (AR) signaling pathway - cell viability counter screen (AID 743033; also: nearly all actives have a fitted effect of over 45% in size)
[6] = qHTS assay to identify small molecule antagonists of the androgen receptor (AR) signaling pathway using the MDA cell line - cell viability counter screen (AID 743041; also: nearly all actives have a fitted effect of over 45% in size; also: potency is read from the fitted curve at half-maximal effect)
Procedure, shortened: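 MDA-kb2 AR-luc human breast carcinoma cells (MMTV-luciferase, AR/GR responsive) were treated with compounds plus R1881 agonist for 16 h at 37 °C. Viability was read as CellTiter-Fluor fluorescence in the same wells as the reporter assay.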

[7] = molecular target: Androgen receptor (Homo sapiens) (UniProt P10275); test: qHTS assay to identify small molecule antagonists of the androgen receptor (AR) signaling pathway (AID 743035; active = well fitted inhibition curve with a large enough effect in the signal ratio in the repeat runs, not every such curve was filed as active; the % refers to the signal ratio)
Procedure, shortened: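 Antagonism is scored as loss of R1881-driven beta-lactamase reporter expression in HEK293 cells carrying the reporter under a UAS element, after 16 h co-treatment at 37C and a 2 h room-temperature FRET substrate read.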

[8] = molecular target: Androgen receptor (Homo sapiens) (UniProt P10275); test: qHTS assay to identify small molecule agonists of the androgen receptor (AR) signaling pathway (AID 743036; active = well fitted activation curve with a large enough effect in the signal ratio in the repeat runs, with a control signal flat, not every such curve was filed as active; the % refers to the signal ratio; also: potency is read from the fitted curve at half-maximal effect)
Procedure, shortened: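 HEK293 cells stably carrying a UAS-driven beta-lactamase reporter (GeneBLAzer AR-UAS-bla-GripTite) were plated at 2,000 cells/well, rested 4 h at 37C, then exposed to compounds in DMSO for 16 h. LiveBLAzer B/G FRET substrate was added for 2 h at room temperature; fluorescence read.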

[9] = molecular target: Androgen receptor (Homo sapiens) (UniProt P10275); test: qHTS assay to identify small molecule agonists of the androgen receptor (AR) signaling pathway using the MDA cell line (AID 743040; also: potency is read from the fitted curve at half-maximal effect; nearly all actives have a fitted effect of over 20% in size)
Procedure, shortened: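 MDA-kb2 breast carcinoma cells stably carrying an MMTV-driven luciferase reporter (AR- and GR-responsive) were seeded and held 5 h at 37C, 0% CO2, then exposed to compounds in DMSO for 16 h. Luminescence was read 30 min after ONE-Glo addition.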

[10] = molecular target: Androgen receptor (Homo sapiens) (UniProt P10275); test: qHTS assay to identify small molecule antagonists of the androgen receptor (AR) signaling pathway using the MDA cell line (AID 743042; also: nearly all actives have a fitted effect of over 55% in size)
Procedure, shortened: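 MDA-kb2 cells (human breast carcinoma, stably carrying an MMTV-luciferase reporter responsive to AR and GR) were plated at 3,000 cells/well and preincubated 5 hr at 37C, then given compound plus R1881 agonist for 16 h. ONE-Glo luminescence was read.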

Androgen receptor (Homo sapiens), sequence (P10275 whole entry, looked up): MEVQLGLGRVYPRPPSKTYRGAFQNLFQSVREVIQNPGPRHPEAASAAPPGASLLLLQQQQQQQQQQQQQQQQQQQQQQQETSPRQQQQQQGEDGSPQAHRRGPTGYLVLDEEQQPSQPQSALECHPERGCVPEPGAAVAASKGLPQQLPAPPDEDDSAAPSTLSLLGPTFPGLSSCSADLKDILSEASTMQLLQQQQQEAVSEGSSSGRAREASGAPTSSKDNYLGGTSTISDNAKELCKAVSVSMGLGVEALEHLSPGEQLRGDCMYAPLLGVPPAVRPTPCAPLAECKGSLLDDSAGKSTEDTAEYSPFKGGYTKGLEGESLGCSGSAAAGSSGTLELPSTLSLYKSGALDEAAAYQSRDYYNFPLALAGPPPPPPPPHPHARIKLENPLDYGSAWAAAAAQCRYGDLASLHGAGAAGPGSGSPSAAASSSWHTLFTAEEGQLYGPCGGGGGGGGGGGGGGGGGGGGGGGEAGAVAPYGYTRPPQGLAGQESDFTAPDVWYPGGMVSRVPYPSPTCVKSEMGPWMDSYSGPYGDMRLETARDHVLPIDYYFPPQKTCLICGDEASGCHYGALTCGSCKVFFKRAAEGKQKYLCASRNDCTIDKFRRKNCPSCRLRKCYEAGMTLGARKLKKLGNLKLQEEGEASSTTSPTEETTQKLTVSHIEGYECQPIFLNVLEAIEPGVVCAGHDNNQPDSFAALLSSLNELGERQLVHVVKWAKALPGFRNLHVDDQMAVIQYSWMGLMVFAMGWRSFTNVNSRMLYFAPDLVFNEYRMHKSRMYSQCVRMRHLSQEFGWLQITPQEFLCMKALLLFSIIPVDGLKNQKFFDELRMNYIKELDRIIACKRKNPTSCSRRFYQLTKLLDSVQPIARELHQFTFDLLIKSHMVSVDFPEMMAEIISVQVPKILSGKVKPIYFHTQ

SMILES	outcome [1]	Potency [2]	Potency [3]	Potency [4]	outcome [5]	Potency [6]	outcome [7]	Potency [8]	Potency [9]	outcome [10]
C=C(C)CNCC	inactive	inactive	inactive	inactive	inactive	inactive				
O=C(O)c1ccccc1C(=O)O	inactive	inactive	inactive	inactive	inactive	inactive				
O=C(O)c1ccc(S(=O)(=O)N(Cl)Cl)cc1	inactive	inactive	43.5 µM (active)	inactive and 24.5 µM (active)	inactive	inactive				
O=S(=O)(O)c1ccccc1	inactive	inactive	inactive	inactive	inactive	inactive				
CN(C)c1ccc(O)c2c1C[C@H]1C[C@H]3[C@H](N(C)C)C(=O)C(C(N)=O)=C(O)[C@@]3(O)C(=O)C1=C2O	inactive	21.1 µM (active) [middle of 4 runs]	26.6 µM (active) and 18.8 µM (active) and 13.7 µM (active)	23.7 µM (active) [middle of 4 runs]	inactive	inactive				
CCCCC(C=O)CC (centres undefined)	inactive	inactive	inactive	inactive	inactive	inactive				
CCCOC(=O)c1ccccc1	inactive	inactive	inactive	inactive	inactive	inactive				
C=CC[N+](C)(C)CC=C	inactive	inactive	inactive	inactive	inactive	inactive				
CCCCCCC=O	inactive	inactive and 48.6 µM (active)	inactive and 43.3 µM (active)	inactive and 43.3 µM (active)	inactive	inactive				
CCc1ccccc1CC	inactive	inactive	inactive	inactive	inactive	inactive				
CC(CCl)OP(=O)(OC(C)CCl)OC(C)CCl (centres undefined)	inactive	inactive	inactive	inactive	inactive	inactive				
Nc1nc(N)nc(-c2ccccc2)n1	inactive	inactive	inactive	inactive	inactive	inactive				
c1ccc2c(c1)Cc1ccccc1-2	inactive	inactive	inactive and 61.1 µM (active)	inactive and 61.1 µM (active)	inactive	inactive				
C=C(C)C(=O)OCC(C)C	inactive	inactive	inactive	inactive	inactive	inactive				
O=c1[nH]cnc2[nH]ncc12	inactive	inactive	inactive	inactive	inactive	inactive				
CC(C)OC(=O)COc1ccc(Cl)cc1Cl	inactive	inactive	inactive	inactive	inactive	inactive				
C=CCCCCCCCCC(=O)O	inactive	inactive	inactive	inactive	inactive	inactive				
COCCCN	inactive	inactive	inactive	inactive	inactive	inactive				
O=C1CCCC1	inactive	inactive	inactive	inactive	inactive	inactive				
CCOCC(=O)O	inactive	inactive	inactive	inactive	inactive	inactive				
CC1(C)NC(=O)NC1=O	inactive	inactive	inactive	inactive	inactive	inactive				

SMILES	outcome [1]	Potency [2]	Potency [3]	Potency [4]	outcome [5]	Potency [6]	outcome [7]	Potency [8]	Potency [9]	outcome [10]
Brc1ccc(Br)c(Br)c1	inactive	inactive	inactive	inactive	inactive	inactive				
OC1C(O)C(O)C(O)C(O)C1O (centres undefined)	inactive	inactive	inactive	inactive	inactive	inactive				
CC1(C)S[C@@H]2[C@H](NC(=O)COc3ccccc3)C(=O)N2[C@H]1C(=O)O	inactive	inactive	inactive	inactive	inactive	inactive				
CNC(=O)Oc1ccc2c(c1)[C@]1(C)CCN(C)[C@@H]1N2C	inactive	inactive	inactive and 48.6 µM (active)	inactive	inactive	inactive				
CC(C)c1cccc(C(C)C)c1	inactive	inactive	inactive	inactive	inactive	inactive				
CCCCCCCCCCN	inactive	inactive	inactive	inactive	inactive	inactive				
O=S(=O)(O)c1ccc(N=Nc2c(O)ccc3cc(S(=O)(=O)O)ccc23)cc1	inactive	inactive	inactive	inactive	inactive	30.8 µM (active) and 27.3 µM (active)				
CC1(C)CC(N)CC(C)(CN)C1 (centres undefined)	inactive	inactive	inactive and 54.5 µM (active)	inactive	inactive	inactive				
O=C1c2ccccc2CCc2ccccc21	inactive				inactive	inactive				
CC(C)(C#N)c1cc(Cn2cncn2)cc(C(C)(C)C#N)c1	inactive	inactive	inactive	inactive	inactive	inactive				
C[Si]1(C)O[Si](C)(C)O[Si](C)(C)O[Si](C)(C)O1	inactive	inactive	inactive	inactive	inactive	inactive				
O=C1C(c2[nH]c3ccccc3c2O)=Nc2ccccc21	inactive	inactive	inactive	inactive	inactive	inactive				
COC(=O)CCCC(=O)OC	inactive	inactive	inactive	inactive	inactive	inactive				
CC(C)=CCl	inactive	inactive	34.8 µM (active) and inactive	inactive	inactive	inactive				
CNC(=S)N(C)C	inactive	inactive	inactive	inactive	inactive	inactive				
C[C@]12CCC(=O)C=C1CC[C@@H]1[C@@H]2[C@@H](O)C[C@@]2(C)[C@H]1CC[C@]2(O)C(=O)CO	inactive	inactive	inactive	inactive		inactive	inactive	21.3 nM (active) and 27.8 nM (active)	119 nM (active) and 69.3 nM (active)	inactive
C=Cc1ccc(C)cc1	inactive	inactive	inactive	inactive	inactive	inactive				
O=C(OCC1CCC2OC2C1)C1CCC2OC2C1 (centres undefined)	inactive		10.1 µM (active) and 9.69 µM (active)	inactive	inactive	inactive				
CC(=O)OC1CC(C)OC(C)O1 (centres undefined)	inactive	inactive	inactive	inactive	inactive	inactive				
O=C(O)CCCCCCCCC(=O)O	inactive	inactive	inactive	inactive	inactive	inactive				
CCCCCCCC=O	inactive	inactive	inactive	inactive	inactive	inactive				

SMILES	outcome [1]	Potency [2]	Potency [3]	Potency [4]	outcome [5]	Potency [6]	outcome [7]	Potency [8]	Potency [9]	outcome [10]
CC(=O)c1ccc(O)cc1	inactive	inactive	inactive	inactive	inactive	inactive				
CCCCOC(=O)c1ccc(N)cc1	inactive	inactive and 13.5 µM (active)	9.44 µM (active) and 13.5 µM (active)	7.5 µM (active) and 7.59 µM (active)	inactive	inactive				
N#Cc1ccccc1	inactive	inactive	inactive	inactive	inactive	inactive				
Cc1ccc(C(C)C)c(O)c1	inactive	inactive and 48.6 µM (active)	inactive and 17.2 µM (active)	inactive and 61.1 µM (active)	inactive	inactive				
CCOC(=O)n1ccn(C)c1=S	inactive	inactive			inactive	inactive				
C=CC(C)CCCC(C)(C)O (centres undefined)	inactive	inactive	inactive and 61.1 µM (active)	inactive	inactive	inactive				
CC(=O)OCCOC(C)=O	inactive	inactive	inactive	inactive	inactive	inactive				
CCNc1cccc(C)c1	inactive	inactive	inactive	inactive	inactive	inactive				
C[C@]12CC[C@@H]3c4ccc(O)cc4CC[C@H]3[C@@H]1C[C@@H](O)[C@@H]2O	inactive				inactive	inactive				
CCCCCCCCCCCCCCCCO	inactive	inactive	inactive and 68.6 µM (active)	inactive	inactive	inactive				
CCCCCCCCCCCCCCCC(=O)OC(C)C	inactive	inactive	inactive	inactive	inactive	inactive				
CCOCCOCCOCCO	inactive	inactive	inactive	inactive	inactive	inactive				
C=C(C)[C@H]1CC=C(C)C(=O)C1	inactive	inactive	inactive	inactive	inactive	inactive				
CN(C)CCOC(=O)COc1ccc(Cl)cc1	inactive	inactive	inactive	inactive	inactive	inactive				
N[C@H](Cc1c[nH]c2ccccc12)C(=O)O	inactive	inactive	inactive	inactive	inactive	inactive				
CC1(C)OC[C@@H]2O[C@@]3(C(=O)O)OC(C)(C)O[C@H]3[C@@H]2O1	inactive	inactive	inactive	inactive	inactive	inactive				
CN1C(=O)CC[C@H]1c1cccnc1	inactive	inactive	inactive	inactive	inactive	inactive				
Cc1ccc(S(=O)(=O)N=C=O)cc1	inactive	inactive	inactive	inactive	inactive	inactive				
CC(=O)OCc1ccco1	inactive		27.3 µM (active)	inactive	inactive	inactive				
Nc1ccc(Cl)c(N)c1	inactive	inactive	inactive		inactive	inactive				
CC(C)OP(=O)(CP(=O)(OC(C)C)OC(C)C)OC(C)C	inactive		inactive	inactive	inactive	inactive				
